From PubChem BioAssay (Tox21)
Values joined by “and” are separate entries in the source; they are usually repeats but may differ in a detail not shown here. Equal values may be shown once. Inconclusive results are not listed. Where a call stands in place of a potency, no number is given. The source holds several records for some structures; these can differ, active in one and inactive in another. Active and inactive are the calls of the source. Calls follow the shape of the dose curve; as a rule, active = well fitted inhibition curve with a large enough effect in the repeat runs; inconclusive = weak or mixed curves; inactive = no such curve, though single readings can be large or run the other way.

Molecular target: Cytochrome P450 3A4 (Homo sapiens) (UniProt P08684)
Sequence (P08684 whole entry, looked up): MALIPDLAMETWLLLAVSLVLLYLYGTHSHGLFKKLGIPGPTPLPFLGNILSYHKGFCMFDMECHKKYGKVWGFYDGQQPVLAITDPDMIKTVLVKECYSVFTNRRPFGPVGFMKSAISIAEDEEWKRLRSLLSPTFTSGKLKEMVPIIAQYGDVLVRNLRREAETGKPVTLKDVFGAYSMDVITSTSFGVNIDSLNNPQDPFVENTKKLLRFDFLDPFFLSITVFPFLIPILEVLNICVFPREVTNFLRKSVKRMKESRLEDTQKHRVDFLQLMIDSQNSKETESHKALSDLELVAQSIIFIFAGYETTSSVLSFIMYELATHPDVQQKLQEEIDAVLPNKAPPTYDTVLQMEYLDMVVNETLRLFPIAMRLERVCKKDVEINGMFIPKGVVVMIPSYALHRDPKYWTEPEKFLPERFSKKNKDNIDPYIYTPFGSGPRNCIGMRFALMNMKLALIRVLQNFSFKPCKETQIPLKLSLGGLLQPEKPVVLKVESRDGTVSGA
Assay: Cytochrome P450 Family 3 Subfamily A Member 4 (CYP3A4) small molecule antagonists: luciferase reporter qHTS assay (AID 1671201); also: nearly all actives have a fitted effect of over 50% in size
Settings: P450-Glo CYP3A4 enzyme, luciferin luminescence, 1 h; series mostly up to 115 µM; activity change, negative = inhibition: at the top concentration
Excerpt: National Center for Advancing Translational Sciences [NCATS]
U.S. Environmental Protection Agency [EPA]
National Institutes of Environmental Health Sciences [NIEHS]
National Toxicology Program [NTP]
U.S. Food and Drug Administration [FDA]
Cytochrome P450 (CYP) enzymes are membrane-bound hemeproteins that play a key role in metabolism of drugs and xenobiotics. Evaluation of the effect of chemicals on CYP isozymes is useful to minimize the adverse drug reactions and toxicities in drug development process. Tox21 chemicals were tested for their effect on CYP enzyme activities by using P450-Glo (TM) screening systems (Promega Corporation, Madison, WI). These systems provide a luminescent method containing proluciferin substrates and are converted to luciferin products by CYP isozymes. The luciferin products formed are detected with a luciferin detection reagent, and the amount of light produced is proportional to CYP activity. P450-Glo (TM) CYP3A4 screening system (Catalog. No. V9910) was used to detect the compounds that interfere in CYP3A4 activity. The positive control compound used for CYP3A4 assay is ketoconazole (Sigma-Aldrich, St. Louis, MO).
Tox21 Assay Protocol Summary:
Two ul of enzyme-substrate mix was dispensed into medium binding white/solid 1536-well plates (Greiner Bio-One North America Inc., Monroe, NC) using a BioRaptr Flying Reagent Dispenser (FRD, Beckman Coulter, Brea, CA). Compounds dissolved in DMSO and positive control (ketoconazole) were transferred to the assay plates at 23 nl using a Pintool station (Wako, San Diego, CA). The assay plates were incubated at room temperature for 10 min. Then 2 ul of NADPH regeneration solution was added to each well of the assay plates using an FRD and incubated at room temperature for 1 h. The reaction was stopped by adding 4 ul of detection reagent using an FRD and after 20 min incubation at room temperature the luminescence signal was measured using a ViewLux plate reader (Perkin Elmer, Shelton, CT). Data were expressed as relative luminescence units.
Potency is read from the fitted curve at half-maximal effect.

Row | SMILES | Potency | activity change, negative = inhibition
1 | CC(C)NC(C)C | inactive | –
2 | O=C(O)CC[N+](=O)[O-] | inactive | –
3 | CNC(=O)N(C)c1nnc(C(C)(C)C)s1 | inactive | –
4 | CCC(C)c1ccc(O)cc1 (stereo not given) | inactive | –
5 | O=Cc1ccco1 | inactive | –
6 | CCC(C)(c1ccc(O)cc1)c1ccc(O)cc1 | 10 µM (active) and 15.9 µM (active) | –
7 | Nc1c(Cl)cc([N+](=O)[O-])cc1Cl | inactive | –
8 | O=[N+]([O-])c1c(Cl)c(Cl)c(Cl)c(Cl)c1Cl | inactive | –
9 | CCCCCc1cc(O)cc(O)c1 | 5.05 µM (active) and 22.4 µM (active) | –
10 | CC(C)(c1cc(Cl)c(O)c(Cl)c1)c1cc(Cl)c(O)c(Cl)c1 | 63.3 µM (active) | –
11 | NC(=S)Nc1ccccc1 | 5.73 µM (active) and inactive | –
12 | O=[N+]([O-])c1ccc(O)c([N+](=O)[O-])c1 | inactive | –
13 | CC(C)C(=O)OCC(C)(C)C(OC(=O)C(C)C)C(C)C (stereo not given) | inactive | –
14 | C#C[C@]1(O)CC[C@H]2[C@@H]3CCC4=CC(=O)CC[C@]4(C)[C@H]3CC[C@@]21C | – | -0.0206% (inactive)
15 | CCN(N=O)C(N)=O | inactive | –
16 | c1ccc(N=Nc2ccccc2)cc1 | inactive | –
17 | CCC(C)(C)c1ccc(O)cc1 | inactive | –
18 | c1nc[nH]n1 | – | 4.04% (inactive)
19 | Oc1cc(Cl)c(Cl)cc1Cl | inactive | –
20 | CCCCC(CC)COC(=O)c1ccc(C(=O)OCC(CC)CCCC)c(C(=O)OCC(CC)CCCC)c1 (stereo not given) | inactive | –

Row | SMILES | Potency | activity change, negative = inhibition
21 | CC1(C)C(C=C(Cl)Cl)C1C(=O)OC(C#N)c1cccc(Oc2ccccc2)c1 (stereo not given) | inactive | –
22 | CC(C)Oc1cc(-n2nc(C(C)(C)C)oc2=O)c(Cl)cc1Cl | – | -23.1% (inactive)
23 | O=C1C=CC(=O)C=C1 | inactive | –
24 | O=[N+]([O-])c1cccc2ccccc12 | inactive | –
25 | Nc1ccc(Cl)cc1N | 26.2 µM (active) and 5.64 µM (active) | –
26 | Cc1cc(C)cc(C)c1 | inactive | –
27 | COP(=S)(OC)Oc1ccc([N+](=O)[O-])cc1 | 17.8 µM (active) | –
28 | C=CCc1ccc2c(c1)OCO2 | inactive | –
29 | CCC(=O)O[C@H]1CC[C@H]2[C@@H]3CCC4=CC(=O)CC[C@]4(C)[C@H]3CC[C@]12C | inactive | –
30 | CN(C)C(=O)Nc1ccc(Cl)cc1 | inactive | –
31 | O=S(=O)(Oc1ccc(Cl)cc1)c1ccc(Cl)cc1 | inactive | –
32 | C=CCN(CC=C)C(=O)C(Cl)Cl | inactive | –
33 | C1=Cc2cccc3cccc1c23 | inactive | –
34 | OCC(O)CO | inactive | –
35 | COC(=O)c1sccc1S(=O)(=O)NC(=O)Nc1nc(C)nc(OC)n1 | inactive | –
36 | CC(C)(C)c1ccccc1O | inactive | –
37 | CCCCN(CC)c1c([N+](=O)[O-])cc(C(F)(F)F)cc1[N+](=O)[O-] | inactive | –
38 | c1ccc(P(c2ccccc2)c2ccccc2)cc1 | – | 446% (inactive)
39 | CCCCC(CC)COC(=O)Cl (stereo not given) | inactive | –
40 | N#CCCCl | inactive | –
